Bioassay records deposited in PubChem BioAssay by National Center for Advancing Translational Sciences (NCATS).
Cruzain inh noDet: inhibitors of Trypanosoma cruzi cruzain without detergent | P25779 | purified cruzain, Z-FR-AMC fluorescence, no detergent | Potency, µM, inactives show max response, negative = inhibition, usual class: inhibitors | actives 2.3% (n = 200,000);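 note: plate controls were enzyme without inhibitor for no effect and buffer without enzyme for full effect; nearly all actives have a fitted effect of over 40% in size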
Target sequence (P25779 123-467 limits assumed): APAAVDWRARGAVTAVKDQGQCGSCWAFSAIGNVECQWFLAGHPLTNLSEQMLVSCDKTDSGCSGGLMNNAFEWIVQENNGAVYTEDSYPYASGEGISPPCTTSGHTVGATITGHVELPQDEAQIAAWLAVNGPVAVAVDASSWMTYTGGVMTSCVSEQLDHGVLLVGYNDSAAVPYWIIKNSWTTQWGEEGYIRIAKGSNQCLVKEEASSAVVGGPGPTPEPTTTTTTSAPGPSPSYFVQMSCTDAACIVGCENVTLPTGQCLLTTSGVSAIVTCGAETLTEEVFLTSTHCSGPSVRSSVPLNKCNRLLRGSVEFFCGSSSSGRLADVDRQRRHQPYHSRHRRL
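Purified cruzain at 1.5 nM, pre-incubated 15 min with compound at room temperature in 100 mM sodium acetate pH 5.5, 5 mM DTT, 0.00005% Triton X-100. Reaction started with 2 uM Z-FR-AMC; AMC fluorescence increase over 60 s gives rate.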
Cruzain Triton: cruzain (T. cruzi) inhibition with detergent; P25779; purified cruzain, Z-FR-AMC fluorescence, 0.01% Triton; Potency, µM, for the others: max response, negative = inhibition, hits mostly inhibitors; actives 0.43% (n = 200,000);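 note: plate controls were neutral wells for no effect and buffer without enzyme for full effect; nearly all actives have a fitted effect of over 40% in size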
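Compounds were screened in titration against cruzain (1.5 nM) with 0.01% Triton X-100 to counter colloidal aggregation. Activity was the AMC fluorescence increase over 60 s after adding 2 uM Z-FR-AMC at pH 5.5.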
Starred values were filed as active, the others as inactive; u = inconclusive; ! = not confirmed by another sample. Shown are actives, neighbours in structure and some others; about 2.6% of the full set was active somewhere. Calls come from the whole dose curve; as a rule, active = well fitted curve in the direction sought with a large enough effect; inconclusive = small, poorly fitted or top-dose-only effect, or another doubt; inactive = no such curve, though single readings can be large; an effect the other way counts as inactive or inconclusive. Potency is the fitted concentration of half-maximal effect.

SMILES	Cruzain inh noDet	Cruzain Triton
O=C(CCS(=O)(=O)c1ccccc1)Nc1ccc(-c2nc3ccccc3s2)c(O)c1	10µM*	0%
CCCNC(=O)c1c(NC(=O)C2COc3ccccc3O2)sc2c1CCCC2 (stereo not given)	20µM*	2%
CCOc1ccc(C(=O)NCC(=O)OCC(=O)N2CCCCC2)cc1	0%	-11%
COC(=O)c1nn(-c2ccccc2)c(Cl)c1/C=N/OCc1ccc(Cl)cc1Cl	2%	-3%
CCN1CCN(c2oc(/C=C/c3ccc(OC)c(OC)c3)nc2C#N)CC1	20µM*	-22%
CCc1ccc2oc(-c3cc(N=Cc4cccc(OC)c4O)ccc3O)nc2c1	16µM*	-10%
O=C(N/N=C/c1cn(-c2ccccc2)nc1-c1ccccc1)c1ccco1	4%	-10%
Cc1cccc(-c2noc(C3CCCCC3)n2)c1	-10%	9%
O=C(O)Cn1nc(N2CCN(c3ccccc3)CC2)ccc1=O	-7%	-3%
Cc1cc(C(=O)NCc2ccc(Cl)cc2)c2c(C)nn(-c3ccccc3)c2n1	-5%	-1%
COCCCNCCOc1ccc(C(C)(C)c2ccccc2)cc1	13%	-1%
Clc1cccc(N2CCN(c3nc4ccccc4n4nnnc34)CC2)c1	20µM*	-3%
COc1ccccc1/C=C/c1nc(C#N)c(N2CCN(c3ccccc3)CC2)o1	13%	4%
CN(CC(=O)Nc1ccc(C#N)cc1)Cc1ccc(Cl)cc1	11%	0%
N#C/C(=C/c1ccc(Cl)cc1)c1nc(-c2ccc(Br)cc2)cs1	-9%	-2%
Cc1ccc(C)c(N2CCN(C(=O)c3ccc(Cn4c(=O)[nH]c5ccccc5c4=O)cc3)CC2)c1	-3%	-6%
CCCOc1ccc(N2C(=O)CC(N(CCc3ccc(OC)cc3)C(=O)c3cccc(F)c3)C2=O)cc1 (stereo not given)	2%	-2%
Cc1ccc(C(=O)C2=C(O)C(=O)N(CCCN3CCOCC3)C23C(=O)N(C)c2ccccc23)o1 (stereo not given)	-4%	0%
Cc1ccc(N2C(=O)C3C(C(=O)c4ccccc4)=NN(c4ccccc4)C3C2=O)cc1 (stereo not given)	16µM*	-7%
O=C(N/N=C1/CC(c2ccccc2)Oc2ccccc21)C1CC1 (stereo not given)	u	-1%
Cc1ccc([N+](=O)[O-])cc1NC(=O)c1ccc(C(C)(C)C)cc1	-2%	-1%
O=C(Nc1cc(Sc2ccccn2)cc([N+](=O)[O-])c1)c1ccc([N+](=O)[O-])cc1	32µM*	0%
CNC(=O)Nc1ccccc1NC(=O)NC	11%	-3%
CC1(C)Cc2c(sc3ncnc(NNC(=S)NCc4ccccc4)c23)CO1	4%	-6%
Nc1c(C(=O)Nc2ccccc2F)sc2nc(Cc3ccccc3)cc(C(F)(F)F)c12	-18%	-1%
SMILES	Cruzain inh noDet	Cruzain Triton
CCOc1ccc(CCNC(=O)COC(=O)/C=C/c2ccc(OCC#N)c(OC)c2)cc1OCC	u	-10%
O=C(c1ccco1)N1CCN(C(=O)c2cccs2)CC1	-7%	0%
O=C(COC(=O)/C=C/c1ccc2c(c1)OCO2)Nc1ccc(S(=O)(=O)N2CCCC2)cc1	32µM*	-9%
O=C1/C(=C/c2ccccc2)Nc2ccccc21	-11%	-5%
O=C(Nc1ccc2c(c1)OCO2)[C@@H]1[C@@H]2C(=O)N(C3CCCCC3)C(=O)[C@@H]2C2c3ccccc3C=CN21 (stereo not given in full)	20µM*	-6%
CCCCS(=N)(=O)CCC(N)C(=O)O (stereo not given)	3%	10%
COC(=O)c1ccc(-n2c(C)cc(-c3csc(NC(=O)c4ccc(S(=O)(=O)N(C)C)cc4)n3)c2C)cc1	4µM*	-2%
CCOc1ccc(CCNC(=O)C2CCN(c3nnc(-n4cccc4)s3)CC2)cc1	16µM*	-1%
CCSc1nnc(NC(=O)c2ccccc2)s1	5%	-2%
Cn1cc(SCC(=O)Nc2ccc3c(c2)OCO3)c2ccccc21	-17%	-6%
CCn1c2ccccc2c2cc(NC(=O)Cc3ccc(S(=O)(=O)N4CCOCC4)s3)ccc21	16µM*	-2%
CCOC(=O)CSc1nc2cc(C(=O)NCc3ccco3)ccc2c(=O)n1C1CCCCC1	u	0%
O=C(Nc1cc(C(F)(F)F)ccc1Cl)C(NCc1ccccc1)c1ccccc1 (stereo not given)	2%	-5%
CCOC(=O)C1CCCN(C(=O)c2ccc([N+](=O)[O-])c(C)c2)C1 (stereo not given)	4%	-1%
COc1ccc(OC)c(NC(=O)c2cnc(Nc3ccc(C)c(Cl)c3)c3ccccc23)c1	6.3µM*	-4%
O=C(c1ccc2c(c1)N(Cc1cccc(Cl)c1)C(=O)c1ccccc1S2(=O)=O)N1CCc2ccccc21	20µM*	-3%
Cc1ccc2c(c1)c(=O)c(C(=O)c1ccc3c(c1)OCO3)cn2Cc1ccc(Cl)cc1	u	-1%
CCOC(=O)c1[nH]c2ccccc2c1NC(=O)c1ccccc1OC	4%	-8%
CC1CCN(c2cc(N3CCC(C)CC3)c([N+](=O)[O-])cc2/C=C(\C#N)c2nn(-c3ccccc3)c(N)c2C#N)CC1	2µM*	0%
Cc1[nH]c2ccccc2c1C(=O)COC(=O)CCS(=O)(=O)c1ccccc1Cl	-8%	-9%
O=C1C=C(O)CC(c2ccc(Cl)c(Cl)c2)C1 (stereo not given)	-10%	1%
O=C(NCCCc1nc2ccccc2n1Cc1ccccc1Cl)C1CCCCC1	-8%	-6%
O=C(NCc1ccco1)c1ccc2c(=O)n(CCC3=CCCCC3)c(=O)[nH]c2c1	16µM*	0%
CCN1CCN(C(=O)c2ccc3c(=O)n(CCC4=CCCCC4)c(=O)[nH]c3c2)CC1	10%	0%
COC(=O)C1=C(C)OC(N)=C(C#N)C1c1c(C)nn(-c2ccccc2)c1Cl (stereo not given)	-12%	-2%
SMILES	Cruzain inh noDet	Cruzain Triton
S=C(Nc1ccccc1)Nc1nc2ccccc2n1CCOc1ccc(Br)cc1	7.9µM*	3%
O=C(c1ccc2c(c1)N(Cc1ccccc1F)C(=O)c1ccccc1S2(=O)=O)N1CCc2ccccc21	3%	0%
COCCn1nnnc1CN(Cc1cc2cc(OC)c(OC)cc2[nH]c1=O)C1CCCC1	1%	-15%
Cc1cccc(CCNC(=O)c2ccc(CSCc3cccc(Cl)c3)o2)c1	-3%	-7%
NC(=O)c1c(NC(=O)c2ccc(S(=O)(=O)N(CCCl)CCCl)cc2)sc2c1CCCCC2	4µM*	1%
NC1=NC2(CCCCC2)N=C(Nc2ccc(Br)cc2)N1	20µM*	28µM*
CN1c2ccccc2C(C)(C)C12C=Cc1cc(O)ccc1O2 (stereo not given)	0%	-12%
CCOC(=O)C(Cc1ccccc1)C(=O)Nc1cccc(C)c1 (stereo not given)	2%	0%
O=C(CC1SC(=Nc2ccccc2)N(CCCO)C1=O)Nc1ccc(Cl)cc1 (stereo not given)	u	-13%
CCOC(=O)c1c(/N=C/c2c(O)n(-c3ccc(F)cc3)c(=S)[nH]c2=O)sc2c1CCCC2	-11%	-6%
Cc1cc(C)nc(NS(=O)(=O)c2ccccc2)n1	-7%	1%
CC1=Nc2cc(C(=O)NCCc3ccc(Cl)cc3)ccc2Sc2ccc(C)cc21	10µM*	-2%
